# Data as given in PubChem BioAssay (NCATS).
# Results filed as inconclusive are left out. Active and inactive are the calls of the source. The call rests on the fitted dose curve; in most records, active means well fitted inhibition curve with a large enough effect; inconclusive means small, poorly fitted or top-dose-only effect; inactive means flat fitted curve, though single readings scatter.
# Experiment: BET inhibitor-based combinations targeting novel dependencies in MECOM-rearranged (r) AML: AML-194 cell line (AID 2202237; further: nearly all actives have a fitted effect of over 40% in size;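 on viability (% of control): plate controls were vehicle wells for no effect and wells without cells for full effect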)
# Conditions: AML-194 (MECOM-r AML) viability, CellTiter-Glo, 48 h; series mostly up to 46 µM; viability (% of control): at the top concentration
# From the text: Ecotropic viral insertion site 1 (EVI1) is located on chromosome 3q26.2 as part of the MECOM (MDS and EVI1 complex) locus. Under normal hematopoiesis, EVI1 is a regulator of hematopoietic stem cell maintenance and self-renewal and EVI1 levels decrease as the cells differentiate. In approximately 5-10% of de novo acute myeloid leukemia (AML) EVI1 is aberrantly expressed, including Chromosomal inv(3)(q21;q26.2) or t(3;3)(q21;q26.2) alterations (MECOM-r) that account for about 50% of AML with EVI1 overexpression 31. AMLs with high levels of EVI1 have a poor prognosis and an overall survival time averaging between 10-14 months. EVI1 overexpression confers resistance in leukemia cells, highlighting the need to develop new targeted therapies for EVI1 overexpressing AMLs.
# Here, we performed an unbiased chemical drug screening by evaluating the single agent activity of a collection of 2,480 oncology-focused, approved and investigational drugs (NCATS Mechanism Interrogation Plates, MIPE v5.0) against a panel of seven AML cell lines. These included four MECOM-r cell-lines (AML-191, AML-194, UCSD-AML1 and HNT-34) and three non-MECOM-r AMLs (MV4-11, OCI-AML3 and SET-2). Exploiting the mechanistic redundancy built in the library, we identified target-level sensitivities in MECOM-r AML cells and relative activity as compared to other AML subtypes.
# A collection of 2480 mechanistically annotated dugs (MIPE v5.0) was used to screen four 3q26.2 rearranged AML cell lines and three non-3q26.2 rearranged AML cell lines. This library purposely exploits redundancy by including multiple inhibitors of key onco-targets, while simultaneously encompassing mechanistic diversity, targeting more than 800 distinct mechanisms of action. Briefly, cells were seeded in 5 uL of growth media using a Multidrop Combi dispenser into 1536 well white polystyrene tissue culture treated plates (Corning) at a density of 500cells/well. For each cell-line, for each of the 2480 drugs in MIPE v5.0 library, an 11-point dose curve was generated via a 1536 pin-tool. Plates were incubated for 48 hr at standard incubator conditions, covered by a stainless steel gasketed lid to prevent evaporation. Cell viability was determined by luminescence based, Cell Titer Glo assay (Promega). In detail, 3 uL of Cell Titer Glo were added to each well and plates were incubated at room temperature for 15 min with a stainless-steel lid in place. Luminescence readings were taken using a Viewlux (PerkinElmer) with a 2 s exposure time per plate. Compound dose-response curves were normalized to DMSO and empty well controls on each plate. Quantitative drug activity data from dose-response curves was determined utilizing area Under the Curve (AUC) and Z-transformed AUC (Z-AUC, a mean-centering transformation applied to each individual cell-line screened).
# Potency means the concentration at half of the fitted maximal effect.
SMILES,viability (% of control),Potency
CO[C@H]1/C=C/O[C@@]2(C)Oc3c(C)c(O)c4c(O)c(c(/C=N/N5CCN(C)CC5)c(O)c4c3C2=O)NC(=O)/C(C)=C\C=C\[C@H](C)[C@H](O)[C@@H](C)[C@@H](O)[C@@H](C)[C@H](OC(C)=O)[C@@H]1C,89.2% (inactive),–
CC1(C(=O)O)CCC2(C)CCC3(C)C(=CC(=O)C4C5(C)CCC(OC6OC(C(=O)O)C(O)C(O)C6OC6OC(C(=O)O)C(O)C(O)C6O)C(C)(C)C5CCC43C)C2C1 (stereo not given),112% (inactive),–
CCC(=O)NCC[C@@H]1CCc2ccc3c(c21)CCO3,115% (inactive),–
C[C@@H]1COCCN1c1cc(-c2ccnn2C)c2ccnc(-c3ccn[nH]3)c2n1,–,0.332 µM (active)
CCCc1cc(C)[nH]c(=O)c1CNC(=O)c1cc(-c2ccc(N3CCN(C(C)C)CC3)nc2)cc2c1cnn2C(C)C,–,14.8 µM (active)
Cc1ccc(Nc2cc(N[C@@H]3CCCC[C@@H]3N)nnc2C(N)=O)nc1C,–,20.9 µM (active)
CN[C@@H](C)C(=O)N[C@H](C(=O)N1CCC[C@H]1C(=O)Nc1sc(-c2ncco2)nc1-c1ccccc1)C1CCCCC1,108% (inactive),–
COc1ccc2c(c1)[C@]1(C[C@H]1c1ccc3c(/C=C/c4ccc(CN5C[C@@H](C)O[C@@H](C)C5)cc4)n[nH]c3c1)C(=O)N2,–,0.132 µM (active)
N=C1CCCN1Cc1[nH]c(=O)[nH]c(=O)c1Cl,102% (inactive),–
CCOc1ccc(Cc2cc([C@@H]3O[C@H](CO)[C@@H](O)[C@H](O)[C@H]3O)ccc2Cl)cc1,93% (inactive),–
CCOC(=N)c1nc2ccc3ncnc(Nc4cc(F)c(F)cc4Cl)c3c2s1,–,6.61 µM (active)
CC[C@@H](Oc1cccc(CN(CCCOc2ccc(OC)cc2)c2nc3ccccc3o2)c1)C(=O)O,99.9% (inactive),–
CCC[C@H](NC(=O)[C@@H]1[C@H]2CCC[C@H]2CN1C(=O)[C@@H](NC(=O)[C@@H](NC(=O)c1cnccn1)C1CCCCC1)C(C)(C)C)C(=O)C(=O)NC1CC1,91.7% (inactive),–
COc1cccc(-c2c(C)n(Cc3c(F)cccc3C(F)(F)F)c(=O)n(C[C@H](NCCCC(=O)O)c3ccccc3)c2=O)c1F,–,inactive
CSC[C@H]1CN(Cc2c[nH]c3c(N)ncnc23)C[C@@H]1O,91.7% (inactive),–
Nc1ccc(C(=O)c2cc3c(ccc4ccccc43)[nH]2)cc1,–,2.41 µM (active)
CC(=O)NCCCS(=O)(=O)O,103% [at 15.6 µM] (inactive),–
C=CC(=O)Nc1ccc(F)c(-c2ncnc3[nH]cc(C(=O)OCC)c23)c1,74.4% (inactive),–
COc1ccc(Cl)cc1-c1cc(=O)[nH]c(=S)n1CC(N)=O,106% (inactive),–
Cc1ccc(NC(=O)[C@H]2CCCN(C(=O)c3c(C)cccc3F)[C@H]2c2ccc(NC3CCCC3)cc2)cc1C(F)(F)F,110% (inactive),–

SMILES,viability (% of control),Potency
N[C@@H]1CN(c2c(F)cc3c(=O)c(C(=O)O)cn([C@@H]4C[C@@H]4F)c3c2Cl)CC12CC2,83.3% (inactive),–
COc1ccc(C(=O)N2CCN(c3ccc4c(c3)CCC(=O)N4)CC2)cc1OC,108% (inactive),–
CC/C(=C(/c1ccc(O)cc1)c1ccc(OCCNC)cc1)c1ccccc1,–,13.2 µM (active)
O=C(Nc1ncc(SCCN2CCCC2)s1)[C@]1(c2ccc(S(=O)(=O)C3CC3)cc2)C[C@H]1C1CCCCC1,–,16.6 µM (active)
C=CC(=O)Nc1ccc2ncnc(Nc3cccc(Br)c3)c2c1,–,11.8 µM (active)
CCC(=O)NS(=O)(=O)c1ccc(-c2c(-c3ccccc3)noc2C)cc1,111% (inactive),–
CN(C)C[C@@H]1CCn2cc(c3ccccc32)C2=C(C(=O)NC2=O)c2cn(c3ccccc23)CCO1,–,5.9 µM (active)
Cc1onc(-c2ccccc2)c1-c1ccc(S(N)(=O)=O)cc1,96% (inactive),–
COc1cc(N2CCN(C)CC2)ccc1Nc1ncc2c(n1)N(C)c1ccccc1C(=O)N2C,–,20.9 µM (active)
CN[C@@H]1C[C@H]2O[C@@](C)([C@@H]1OC)n1c3ccccc3c3c4c(c5c6ccccc6n2c5c31)C(=O)N[C@H]4O,–,0.382 µM (active)
N#Cc1cccnc1N1CCN(C(=O)c2cccc(Cc3n[nH]c(=O)c4ccccc34)c2)CC1,–,0.132 µM (active)
CCCc1cc(C(=O)N[C@H](Cc2ccc(-c3cccc(OC(F)(F)F)c3)nc2)C(=O)N[C@@H]2CCNC2)sc1C,–,14.8 µM (active)
C[C@@H]1COCCN1c1cc(C2(S(C)(=N)=O)CC2)nc(-c2ccnc3[nH]ccc23)n1 (stereo not given in full),–,5.25 µM (active)
CC(C)(C)OC(=O)Nc1ccc(-c2cc(C(=O)NCCCCCCC(=O)NO)no2)cc1,–,3.32 µM (active)
Cc1ccc(-c2nn(C(C)(C)CNC(=O)c3ccncc3)c3ncnc(N)c23)cc1,–,7.42 µM (active)
CCN(CC)CCNC(=O)c1c(C)[nH]c(/C=C2/C(=O)Nc3ccc(-c4csc(-c5ccccc5)n4)cc32)c1C,–,7.42 µM (active)
CN(C)c1ccc(C(=O)NCCCCCCC(=O)NO)cc1,–,1.32 µM (active)
CNC(=O)[C@H]1O[C@@H](n2cnc3c(NCc4cccc(I)c4)nc(Cl)nc32)[C@H](O)[C@@H]1O,69.4% (inactive),–
NS(=O)(=O)Oc1ccc2c3c(c(=O)oc2c1)CCCCC3,103% (inactive),–
CCOc1cc(/C=C2/C(=O)N(c3ccccc3)N=C2C)cc(Cl)c1OCC(=O)OC,95.5% (inactive),–
